UBC13 inh = blocks human UBC13 polyubiquitin chain formation; P61088; TR-FRET; inhibition, % at 20 µM; 330,000 compounds, 0.47% hits; in the data active means inhibition above about 45%, passing the limit was not always enough
MEKK2 WT-MEK5 = raises or lowers MEK5 binding to wildtype human MEKK2 PB1 domain. Q9Y2U5. bead flow cytometry, Alexa488-MEK5 binding to MEKK2 WT; actives lie on both sides. binding response (% of control), % at 10 µM. 290,000 compounds, 1.1% hits; in the data active means binding response below about 67% or above about 130%
ATG4B inh = inhibitors of human ATG4B cysteine protease | ATG4B cleavage of LC3-PLA2, NBD-HPC fluorescence, 1 h | inhibition, % at 8.33 µM | 340,000 compounds, 0.51% hits | AID 504462; in the data active means inhibition above about 40%
MEKK3 PB1 HTS = modulators (inhibitors or enhancers) of MEK5 binding to human MEKK3 PB1 domain; binding response (% of control), % at 10 µM; bead-based flow cytometry, Alexa488-MEK5 binding to MEKK3; actives lie on both sides; 0 = blocked by unlabeled MEK5, 100 = vehicle; 290,000 compounds, 1.4% hits; Q99759;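 active means binding response more than 3 SD above or below the average of its plate-row segment, actives on both sides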;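 further: Alexa488 bead fluorescence after subtracting the streptavidin-only scavenger bead signal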
MEKK2mut PB1 HTS = signal of MEK5 binding to mutant human MEKK2 PB1 domain. bead flow cytometry, Alexa488-MEK5 binding to MEKK2 mutant. 290,000 compounds, 0.35% hits. percent response, % at 10 µM; in the data active means percent response above about 24%, passing the limit was not always enough
PREPL inh = inhibits the human prolyl oligopeptidase-like enzyme. Q4J6C6. recombinant PREPL, fluorescence polarization activity-based probe. inhibition, % at 5.96 µM. 320,000 compounds, 0.68% hits. AID 2751; in the data active means inhibition above about 43%;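 further: 0% = enzyme with DMSO and 100% = wells lacking enzyme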
Target sequence (Q4J6C6 whole entry, looked up): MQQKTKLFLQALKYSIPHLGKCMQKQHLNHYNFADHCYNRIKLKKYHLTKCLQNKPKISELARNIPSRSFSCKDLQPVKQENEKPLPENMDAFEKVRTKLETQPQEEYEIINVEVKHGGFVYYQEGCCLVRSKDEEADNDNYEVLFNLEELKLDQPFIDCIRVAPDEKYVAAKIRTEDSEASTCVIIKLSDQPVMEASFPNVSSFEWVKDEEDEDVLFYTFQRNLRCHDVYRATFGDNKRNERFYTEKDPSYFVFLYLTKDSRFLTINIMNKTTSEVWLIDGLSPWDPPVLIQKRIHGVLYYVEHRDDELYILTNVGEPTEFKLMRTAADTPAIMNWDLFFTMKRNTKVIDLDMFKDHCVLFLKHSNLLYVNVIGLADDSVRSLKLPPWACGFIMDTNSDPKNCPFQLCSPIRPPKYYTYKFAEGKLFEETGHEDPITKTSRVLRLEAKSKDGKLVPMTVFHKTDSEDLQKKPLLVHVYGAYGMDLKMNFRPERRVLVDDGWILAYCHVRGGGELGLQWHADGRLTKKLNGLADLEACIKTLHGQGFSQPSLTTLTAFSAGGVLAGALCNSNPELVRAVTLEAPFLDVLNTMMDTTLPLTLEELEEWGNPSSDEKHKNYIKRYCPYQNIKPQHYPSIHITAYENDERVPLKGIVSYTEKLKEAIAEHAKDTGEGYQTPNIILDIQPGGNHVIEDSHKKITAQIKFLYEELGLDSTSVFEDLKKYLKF
MEKK2wt confirm = raises or lowers MEK5 binding to wildtype human MEKK2, retest; shares compounds with MEKK3 PB1 HTS; bead flow cytometry, Alexa488-MEK5 binding to MEKK2 WT; actives lie on both sides; binding response (% of control), % at 10 µM; 5,900 compounds, 2.4% hits; in the data active means binding response below about 16% or above about 210%; inactive means in between
MEKK2mut-MEK5 = signal of MEK5 binding to mutant human MEKK2, retest | 5,900 compounds, 2% hits | shares compounds with MEKK3 PB1 HTS | percent response, % at 10 µM | bead flow cytometry, Alexa488-MEK5 binding to MEKK2 mutant; in the data active means percent response mostly above about 71%, no sharp cut-off; inactive means mostly below about 38%;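 further: higher means compound restores mutant binding toward wildtype level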
MEKK3-MEK5 inh = confirmation of inhibitors of MEK5 binding to human MEKK3 | shares compounds with MEKK3 PB1 HTS | bead flow cytometry, Alexa488-MEK5 binding to MEKK3; active compounds read low | binding response (% of control), % at 10 µM | 5,900 compounds, 1.8% hits;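 active means binding response below 72% of control, or above a set upper limit, though filed actives all read lower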;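 further: 100% = DMSO only wells and 0% = binding blocked by excess unlabeled MEK5; lower values mean stronger disruption of MEK5 binding to MEKK3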
* = called active by the depositor; . = not tested or not shown; [ ] = another dose, or the depositor's remark. Compounds with a hit are over-represented: about 3.1% of the library has one in this group of screens.

SMILES	UBC13 inh	MEKK2 WT-MEK5	ATG4B inh	MEKK3 PB1 HTS	MEKK2mut PB1 HTS	PREPL inh	MEKK2wt confirm	MEKK2mut-MEK5	MEKK3-MEK5 inh
Cc1cc2nn(-c3ccc(Cl)cc3)nc2cc1N	-11.1	101.0	7.0	104.0	-1.0	4.2	.	.	.
CN(C)CCC(=O)N1c2ccccc2Sc2ccc(C(F)(F)F)cc21	3.1	102.0	-0.4	97.0	3.0	-9.9	.	.	.
CN(C)c1nc(N/N=C/c2ccccc2O)nc(Nc2ccc(F)cc2)n1	-5.2	140.0*	8.3	110.0	23.0	13.0	108.0	-8.0	104.0
COc1ccc(-c2nnn(CC(=O)NC3CCCc4ccccc43)n2)cc1OC (stereo unspecified)	4.4	115.0	-0.9	122.0*	5.0	-7.3	102.0	1.0	100.0
O=C(Nc1cccc(-n2cnnn2)c1)c1ccoc1COc1ccc(Cl)cc1	0.6	110.0	-4.6	106.0	-1.0	-18.2	.	.	.
O=C(CC1C(=O)NCCN1CC1CCCCC1)NCc1ccc(F)cc1 (stereo unspecified)	1.1	113.0	-31.3	99.0	-2.0	-10.8	.	.	.
NC(=O)c1ccc(NC(=O)COC(=O)C2(c3ccccc3F)CCCC2)cc1	-4.8	88.0	-2.3	73.0*[inhibitor]	-2.0	-30.4	100.0	1.0	103.0
Cc1ccc(C(=O)Nc2ncc3c(Cl)cccc3n2)cc1	-2.2	109.0	1.8	109.0	25.0*	-7.3	104.0	2.0	105.0
COc1cccc2cc(C(N)=O)/c(=N/NC(=O)COc3ccc(Cl)cc3)oc12	-7.1	112.0	.	143.0*	1.0	0.9	103.0	-2.0	100.0
Cc1cccc2cc(CN(CCN3CCOCC3)C(=O)Nc3ccccc3F)c(=O)[nH]c12	3.0	112.0	-8.3	132.0*	1.0	10.8	104.0	-4.0	101.0
O=C(N/N=C/c1ccoc1)c1ccccc1F	21.5	108.0	-4.8	104.0	9.0	11.4	.	.	.
CCCOc1cccc(C(=O)NCCNC(=O)c2ccco2)c1	5.1	102.0	2.7	100.0	-3.0	-8.8	.	.	.
O=C1C(=Cc2ccc(Br)o2)C(=O)c2ccccc21	.	98.0	69.1*	138.0*	0.0	-2.7	105.0	1.0	106.0
Cc1cnnn1-c1ccc(C(=O)CCl)cc1	29.4	148.0*	10.8	102.0	14.0	-2.3	152.0	24.0	104.0
COc1ccc(OCC(O)CN(CCO)CC(O)Cn2ccc3ccccc32)cc1 (stereo unspecified)	4.3	102.0	-10.9	100.0	-2.0	21.2	.	.	.
Cc1ccc(NC(=O)CSc2nc(N)cc(=O)[nH]2)cc1S(=O)(=O)N1CCCCC1	2.1	.	-2.5	.	.	6.4	.	.	.
Cc1cc(-c2cc(N)n(-c3ccccc3)n2)c(C)n1C1CCCC1	-3.3	-5.0*[inhibitor]	-0.3	89.0	-34.0	9.6	99.0	4.0	102.0
CCC(C)(C)C1CCc2[nH]nc(C(=O)NCCNC(=O)OC(C)(C)C)c2C1 (stereo unspecified)	8.5	.	0.5	.	.	5.8	.	.	.
COc1ccc(N=C2NC(=O)/C(=C/c3ccc(O)c(OC)c3)S2)cc1	-23.6	107.0	-10.3	146.0*	-1.0	23.4	102.0	-1.0	99.0
CCc1ccc(C2CC(c3ccco3)=NN2S(C)(=O)=O)cc1 (stereo unspecified)	-7.5	.	-1.4	89.0	55.0*	-34.4	81.0	-9.0	89.0
CSCCC(C)N1CCC(Oc2ccc(C(=O)N3CCCC3)cc2)CC1 (stereo unspecified)	-12.0	112.0	26.6	105.0	11.0	4.5	.	.	.
O=C1OC(/C(=C\Nc2cc(Cl)ccc2O)[N+](=O)[O-])c2ccccc21 (stereo unspecified)	-75.5	52.0	-8.6	38.0*[inhibitor]	-17.0	12.4	100.0	-1.0	103.0
CC(=O)NC(CC(=O)N1CCCC1)c1ccccc1 (stereo unspecified)	-2.5	103.0	-3.5	101.0	3.0	12.8	.	.	.
O=C(CSc1ccsc1[N+](=O)[O-])N1CCN(c2ccccc2)CC1	-10.2	112.0	18.3	98.0	15.0	40.6	.	.	.
On1c(-c2ccccc2Cl)nc2ncccc21	-3.3	101.0	-8.1	101.0	4.0	-1.2	.	.	.
SMILES	UBC13 inh	MEKK2 WT-MEK5	ATG4B inh	MEKK3 PB1 HTS	MEKK2mut PB1 HTS	PREPL inh	MEKK2wt confirm	MEKK2mut-MEK5	MEKK3-MEK5 inh
Nc1c(-c2ccccc2)cnn1-c1ccc(C(=O)O)cc1	15.4	81.0	-0.2	82.0*[inhibitor]	-25.0	0.7	100.0	1.0	104.0
CC(OC(=O)c1oc2ccccc2c1COc1ccccc1)C(N)=O (stereo unspecified)	9.0	.	17.0	.	.	-9.1	.	.	.
COc1cccc(C(=O)Nc2ccccc2N2CCN(C(=O)c3ccccc3)CC2)c1	0.2	.	-10.7	.	.	16.4	.	.	.
CCCN1CNC(=S)N(c2ccc(C(=O)OCC)cc2)C1	6.5	98.0	-2.7	92.0	-1.0	-7.0	.	.	.
Oc1c(Br)cc(Cl)cc1C=Nc1ccc(N2CCOCC2)cc1	-17.7	54.0*[inhibitor]	8.2	89.0	-18.0	11.2	83.0	-8.0	101.0
COc1ccccc1OCCNS(=O)(=O)c1ccc2oc3ccccc3c2c1	-6.2	109.0	-6.1	138.0*	3.0	-91.5	104.0	1.0	102.0
CCc1ccc(NC(=O)CSC2=C(C#N)C(c3ccc4c(c3)OCO4)CC(=O)N2)cc1 (stereo unspecified)	3.4	110.0	-9.6	106.0	5.0	8.2	.	.	.
CCC(C)N(C(=O)CSc1nnc(-c2ccco2)n1C)C1CCS(=O)(=O)C1 (stereo unspecified)	3.9	.	0.3	.	.	-7.7	.	.	.
CCOc1ccc(CC(=NCCc2ccccc2)C2=C(O)CC(C)(C)CC2=O)cc1OCC	-3.2	112.0	8.2	146.0*	1.0	10.7	77.0	-13.0	79.0
COc1cc(N2CCCC2)ccc1C=O	-5.9	90.0	0.3	103.0	-8.0	14.2	.	.	.
Cc1nc(NC(=S)NC(=O)COc2ccc(Cl)cc2)ccc1Br	0.3	104.0	0.3	139.0*	-1.0	-0.5	101.0	4.0	102.0
